Residue numbers refer to the chain shown, from its start.
Assays:
Experiment in all cases: yeast three-hybrid, YBZ-1, SC-Leu-His + 0.5 mM 3-AT, 4 days
Conditions in all cases: tags: N-Gal4 AD-HA kept; label: inside an RPR1-promoter hybrid RNA with tandem MS2 sites; ssRNA
PUM1 PUF domain R4-MNV = PUM1 PUF domain R4-MNV (Homo sapiens, UniProt Q14671 828-1176, N971M;H972N;Q975V)
In short: (§1)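 Repeat regions from input (SC-Leu) and selection (SC-Leu-His + 0.5 mM 3-AT) plates were PCR-amplified and Illumina-sequenced after four days of growth. The cells were strain YBZ-1 with a LexA–MS2 coat fusion and a HIS3 reporter, co-expressing Pumilio-1 PUF domain libraries and matching RNA elements from a centromeric plasmid. The interaction score is the log change in variant frequency from input to selection, taken in log2 with a pseudocount of 1 for absent variants.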

PUM1 PUF domain R4-YFG = PUM1 PUF domain R4-YFG (Homo sapiens, UniProt Q14671 828-1176, N971Y;H972F;Q975G)
In short: as §1

PUM1 PUF domain R5-DYG = PUM1 PUF domain R5-DYG (Homo sapiens, UniProt Q14671 828-1176, C1007D;R1008Y;Q1011G)
In short: as §1

PUM1 PUF domain R3-VRC = PUM1 PUF domain R3-VRC (Homo sapiens, UniProt Q14671 828-1176, C935V;Q939C)
In short: as §1

PUM1 PUF domain R6-KFG = target: T1, PUM1 PUF domain R6-KFG (Homo sapiens, UniProt Q14671 828-1176, N1043K;Y1044F;Q1047G)
T1 sequence: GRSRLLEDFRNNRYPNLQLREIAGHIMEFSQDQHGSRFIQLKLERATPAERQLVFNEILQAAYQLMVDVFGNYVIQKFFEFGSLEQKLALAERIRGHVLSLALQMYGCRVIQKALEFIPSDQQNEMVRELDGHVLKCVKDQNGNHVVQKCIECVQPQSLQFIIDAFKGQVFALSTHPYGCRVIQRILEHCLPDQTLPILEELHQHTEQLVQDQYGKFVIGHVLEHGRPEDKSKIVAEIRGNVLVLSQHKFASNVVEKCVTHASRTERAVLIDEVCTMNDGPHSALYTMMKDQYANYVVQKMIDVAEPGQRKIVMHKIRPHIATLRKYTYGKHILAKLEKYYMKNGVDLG
In short: as §1

PUM1 PUF domain R3-IRC = PUM1 PUF domain R3-IRC (Homo sapiens, UniProt Q14671 828-1176, C935I;Q939C)
In short: as §1

PUM1 PUF domain R6-GFG = target: T2, PUM1 PUF domain R6-GFG (Homo sapiens, UniProt Q14671 828-1176, N1043G;Y1044F;Q1047G)
T2 sequence: T1 sequence with K216G
In short: as §1

PUM1 PUF domain R1-NWR = PUM1 PUF domain R1-NWR (Homo sapiens, UniProt Q14671 828-1176, S863N;R864W;Q867R)
In short: as §1

PUM1 PUF domain R1-KHR = PUM1 PUF domain R1-KHR (Homo sapiens, UniProt Q14671 828-1176, S863K;R864H;Q867R)
In short: as §1

PUM1 PUF domain R1-VYR = PUM1 PUF domain R1-VYR (Homo sapiens, UniProt Q14671 828-1176, S863V;R864Y;Q867R)
In short: as §1

PUM1 PUF domain R8-PWK = PUM1 PUF domain R8-PWK (Homo sapiens, UniProt Q14671 828-1176, N1122P;Y1123W;Q1126K)
In short: as §1

PUM1 PUF domain R8-KHG = PUM1 PUF domain R8-KHG (Homo sapiens, UniProt Q14671 828-1176, N1122K;Y1123H;Q1126G)
In short: as §1

PUM1 PUF domain R3-EWC = PUM1 PUF domain R3-EWC (Homo sapiens, UniProt Q14671 828-1176, C935E;R936W;Q939C)
In short: as §1

PUM1 PUF domain R7-LNR = PUM1 PUF domain R7-LNR (Homo sapiens, UniProt Q14671 828-1176, S1079L;E1083R)
In short: as §1

PUM1 PUF domain R2-NRD = PUM1 PUF domain R2-NRD (Homo sapiens, UniProt Q14671 828-1176, Y900R;Q903D)
In short: as §1

PUM1 PUF domain R6-SRE = target: T3, PUM1 PUF domain R6-SRE (Homo sapiens, UniProt Q14671 828-1176, N1043S;Y1044R;Q1047E)
T3 sequence: T1 sequence with K216S, F217R, G220E
In short: as §1

Q: Which results are given for “GGCUAGAACUAGUGGAUCCCCCGGCGCCCGGCGGCUCGAGCCCGGGUAAGUGUAUAUAGUCUGCAUGCCGCCGGGCGCCAUGCCUGCAGGUCGACUCUAGAAAACAUG”?
A: binding signal (PUM1 PUF domain R4-MNV): 3.98 log2 enrichment (interaction score); binding signal (PUM1 PUF domain R4-YFG): 3.63 log2 enrichment (interaction score)

Q: For “GGCUAGAACUAGUGGAUCCCCCGGCGCCCGGCGGCUCGAGCCCGGGUAAGUGUACAUAGUCUGCAUGCCGCCGGGCGCCAUGCCUGCAGGUCGACUCUAGAAAACAUG”, which binding signal (PUM1 PUF domain R4-MNV) is on record?
A: 0.87 log2 enrichment (interaction score)

Q: With “GGCUAGAACUAGUGGAUCCCCCGGCGCCCGGCGGCUCGAGCCCGGGUAAGUGUCAAUAGUCUGCAUGCCGCCGGGCGCCAUGCCUGCAGGUCGACUCUAGAAAACAUG” as the sequence, how does the binding signal (PUM1 PUF domain R5-DYG) read?
A: 3.79 log2 enrichment (interaction score)

Q: What does the source list for “GGCUAGAACUAGUGGAUCCCCCGGCGCCCGGCGGCUCGAGCCCGGGUAAGUGUAAAUAGUCUGCAUGCCGCCGGGCGCCAUGCCUGCAGGUCGACUCUAGAAAACAUG”?
A: binding signal (PUM1 PUF domain R5-DYG): 3.86 log2 enrichment (interaction score); binding signal (PUM1 PUF domain R3-VRC): 3.72 log2 enrichment (interaction score); binding signal (PUM1 PUF domain R6-KFG): 3.39 log2 enrichment (interaction score); binding signal (PUM1 PUF domain R3-IRC): 2.81 log2 enrichment (interaction score); binding signal (PUM1 PUF domain R4-YFG): 2.07 log2 enrichment (interaction score); binding signal (PUM1 PUF domain R6-GFG): 3.55 log2 enrichment (interaction score)

Q: “GGCUAGAACUAGUGGAUCCCCCGGCGCCCGGCGGCUCGAGCCCGGGUAAGUGUAAGUAGUCUGCAUGCCGCCGGGCGCCAUGCCUGCAGGUCGACUCUAGAAAACAUG” was tested. Which binding signal (PUM1 PUF domain R3-VRC) did it give?
A: 0.33 log2 enrichment (interaction score)

Q: “GGCUAGAACUAGUGGAUCCCCCGGCGCCCGGCGGCUCGAGCCCGGGUAAGUGUAAAUCGUCUGCAUGCCGCCGGGCGCCAUGCCUGCAGGUCGACUCUAGAAAACAUG” was tested. Which binding signal (PUM1 PUF domain R1-NWR) did it give?
A: 6.94 log2 enrichment (interaction score)

Q: And the binding signal (PUM1 PUF domain R1-KHR)?
A: 5.17 log2 enrichment (interaction score)

Q: And the binding signal (PUM1 PUF domain R1-VYR)?
A: 2.62 log2 enrichment (interaction score)

Q: “GGCUAGAACUAGUGGAUCCCCCGGCGCCCGGCGGCUCGAGCCCGGGUAAGUGUAAAUUGUCUGCAUGCCGCCGGGCGCCAUGCCUGCAGGUCGACUCUAGAAAACAUG” was tested. Which binding signal (PUM1 PUF domain R1-NWR) did it give?
A: 4.99 log2 enrichment (interaction score)

Q: And the binding signal (PUM1 PUF domain R1-KHR)?
A: 2.59 log2 enrichment (interaction score)

Q: “GGCUAGAACUAGUGGAUCCCCCGGCGCCCGGCGGCUCGAGCCCGGGUAAGCGUAAAUAGUCUGCAUGCCGCCGGGCGCCAUGCCUGCAGGUCGACUCUAGAAAACAUG” was tested. Which binding signal (PUM1 PUF domain R8-PWK) did it give?
A: 5.71 log2 enrichment (interaction score)

Q: And the binding signal (PUM1 PUF domain R8-KHG)?
A: 5.27 log2 enrichment (interaction score)

Q: How did the binding signal (PUM1 PUF domain R3-EWC) turn out when “GGCUAGAACUAGUGGAUCCCCCGGCGCCCGGCGGCUCGAGCCCGGGUAAGUGUAACUAGUCUGCAUGCCGCCGGGCGCCAUGCCUGCAGGUCGACUCUAGAAAACAUG” was run?
A: 4.45 log2 enrichment (interaction score)

Q: With “GGCUAGAACUAGUGGAUCCCCCGGCGCCCGGCGGCUCGAGCCCGGGUAAGUCUAAAUAGUCUGCAUGCCGCCGGGCGCCAUGCCUGCAGGUCGACUCUAGAAAACAUG” as the sequence, how does the binding signal (PUM1 PUF domain R7-LNR) read?
A: 3.62 log2 enrichment (interaction score)

Q: “GGCUAGAACUAGUGGAUCCCCCGGCGCCCGGCGGCUCGAGCCCGGGUAAGGGUAAAUAGUCUGCAUGCCGCCGGGCGCCAUGCCUGCAGGUCGACUCUAGAAAACAUG” was tested. Which binding signal (PUM1 PUF domain R8-KHG) did it give?
A: 3.34 log2 enrichment (interaction score)

Q: Which binding signal (PUM1 PUF domain R2-NRD) does the source give for “GGCUAGAACUAGUGGAUCCCCCGGCGCCCGGCGGCUCGAGCCCGGGUAAGUGUAAAAAGUCUGCAUGCCGCCGGGCGCCAUGCCUGCAGGUCGACUCUAGAAAACAUG” here?
A: 3.12 log2 enrichment (interaction score)

Q: Which binding signal (PUM1 PUF domain R6-SRE) does the source give for “GGCUAGAACUAGUGGAUCCCCCGGCGCCCGGCGGCUCGAGCCCGGGUAAGUGGAAAUAGUCUGCAUGCCGCCGGGCGCCAUGCCUGCAGGUCGACUCUAGAAAACAUG” here?
A: 5.64 log2 enrichment (interaction score)
